“And” between values parts separate entries of the source, which are not always exact repeats. Identical values can stand only once. The panel holds about 79,000 compounds, 15% with a hit somewhere; the sample as a whole holds those more often. Where a structure was tested more than once in an assay, its records may differ in their call. The source made the active and inactive calls. Cut-off read from the data, not from the text of the source: active = growth inhibition above about 70%; inactive = the rest.

Assay [1] in a line: NCI Yeast Anticancer Drug Screen. Data for the rad50 strain (AID 155).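 Note: 0% = growth of vehicle-only cultures of the same strain.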 To be noted: S. cerevisiae rad50 strain growth inhibition, stronger effect = higher value. The method in brief: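 Vehicle-treated cultures provide the reference for the growth inhibition reported for compound-exposed, repair-deficient yeast.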
Assay [2] in a line: NCI Yeast Anticancer Drug Screen. Data for the mec2-1 strain (AID 157). To be noted: S. cerevisiae mec2-1 strain, stronger effect = higher value. The gist of the method: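 Strain: mec2-1 (DNA repair/cell cycle alteration). Compound exposure, then growth measured; inhibition expressed relative to vehicle.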
A short description of assay [3]: NCI Yeast Anticancer Drug Screen. Data for the sgs1 mgt1 strain (AID 161).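 Note: 0% = growth of cultures given vehicle only.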 To be noted: S. cerevisiae sgs1 mgt1 strain, stronger effect = higher value. The method in brief:
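Test agents were incubated with a DNA-repair-mutant yeast strain. Growth was then read and compared against vehicle-treated controls.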

A short description of assay [4]: NCI Yeast Anticancer Drug Screen. Data for the cln2 rad14 strain (AID 165).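 Note: 0% = growth equal to vehicle treated cultures.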 To be noted: S. cerevisiae cln2 rad14 strain, stronger effect = higher value. The gist of the method: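 Compounds are applied to the cln2 rad14 yeast strain, and growth is then compared with that of vehicle-treated cultures to give inhibition.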
The nature of assay [5]: NCI Yeast Anticancer Drug Screen. Data for the bub3 strain (AID 167). The following applies: S. cerevisiae bub3 mutant strain, stronger effect = higher value. The method in brief:
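Mutant yeast screening strain plus compound; vehicle-treated cultures serve as the 0% inhibition reference.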

Assay [6] is described as follows: NCI Yeast Anticancer Drug Screen. Data for the mlh1 rad18 strain (AID 175). To be noted: S. cerevisiae mlh1 rad18 strain growth inhibition, stronger effect = higher value. The method in brief: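 Read-out is yeast growth inhibition, calculated against vehicle-only controls. The compound was applied to a strain engineered with DNA damage repair alterations.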
The mark [7] stands for this setting: at 5.0 µM (retest, dose inferred, filed as 0.5).
Setting [8] is: at 50.0 µM (retest, dose inferred, filed as 5.0).

With `C[C@H]1CC[C@H]([C@@H](C)[C@H]2[C@@H](O)C[C@H]3[C@@H]4CC[C@H]5C[C@@H](O)CC[C@]5(C)[C@H]4CC[C@]23C)NC1`, the growth inhibition in assay [1] (setting [7]) is 32% (inactive) and 5% (inactive); in assay [1] (setting [8]), 94% (active) and 96% (active); in assay [1] (at 50.0 µM) it was 91.3% (active) and 88.7% (active); in assay [2] (setting [7]) it was 19% (inactive) and 2% (inactive); in assay [2] (setting [8]), 98% (active) and 99% (active); in assay [2] (at 50.0 µM), 91.8% (active) and 85.7% (active). Further, the growth inhibition was 23% (inactive) and 4% (inactive) in assay [3] (setting [7]); 98% (active) and 94% (active) in assay [3] (setting [8]); 92.5% (active) and 85.7% (active) in assay [3] (at 50.0 µM); 23% (inactive) and 1% (inactive) in assay [4] (setting [7]); 97% (active) and 60% (inactive) in assay [4] (setting [8]); 91% (active) and 88.3% (active) in assay [4] (at 50.0 µM). Further, the growth inhibition in assay [5] (setting [7]) is 24% (inactive) and 0% (inactive); in assay [5] (setting [8]), 98% (active) and 92% (active); in assay [5] (at 50.0 µM), 92.1% (active) and 89.3% (active); in assay [6] (setting [7]) it was 28% (inactive) and -4% (inactive); in assay [6] (setting [8]) it was 97% (active) and 98% (active); in assay [6] (at 50.0 µM), 84.5% (active) and 89.2% (active).

As for `O=C(O)C1(Cc2ccccc2)Cc2cc3c(cc2C1)CCC3`, the growth inhibition was 5% (inactive) in assay [1] (setting [7]); 5% (inactive) in assay [1] (setting [8]); 90% (active) in assay [1] (at 50.0 µM); -4% (inactive) in assay [2] (setting [7]); -4% (inactive) in assay [2] (setting [8]); 92% (active) in assay [2] (at 50.0 µM). For the same compound, the growth inhibition in assay [3] (setting [7]) is 0% (inactive); in assay [3] (setting [8]) it was 0% (inactive); in assay [3] (at 50.0 µM), 87.2% (active); in assay [4] (setting [7]), 2% (inactive); in assay [4] (setting [8]), 2% (inactive); in assay [4] (at 50.0 µM) it was 89% (active). In addition, the growth inhibition in assay [5] (setting [7]) is -17% (inactive); in assay [5] (setting [8]) it was -17% (inactive); in assay [5] (at 50.0 µM), 89.7% (active); in assay [6] (setting [7]) it was 8% (inactive); in assay [6] (setting [8]), 8% (inactive); in assay [6] (at 50.0 µM) it was 84.8% (active).

For the compound `O=S(O)CCCCSSCC(O)C(O)CSSCCCCS(=O)O` (centres undefined), the growth inhibition is -7% (inactive) in assay [1] (setting [7]); 21% (inactive) in assay [1] (setting [8]); 49.4% (inactive) in assay [1] (at 50.0 µM); 12% (inactive) in assay [2] (setting [7]); 44% (inactive) in assay [2] (setting [8]); 56.1% (inactive) in assay [2] (at 50.0 µM). In addition, the growth inhibition in assay [3] (setting [7]) was 6% (inactive); in assay [3] (setting [8]), 50% (inactive); in assay [3] (at 50.0 µM), 78.8% (active); in assay [4] (setting [7]), -10% (inactive); in assay [4] (setting [8]), 24% (inactive); in assay [4] (at 50.0 µM), 37% (inactive). Also, the growth inhibition in assay [5] (setting [7]) was 3% (inactive); in assay [5] (setting [8]) it was 55% (inactive); in assay [5] (at 50.0 µM), 57.5% (inactive); in assay [6] (setting [7]) it was 3% (inactive); in assay [6] (setting [8]), 33% (inactive); in assay [6] (at 50.0 µM), 73% (active).

As to `O=[N+]([O-])C(/C=C(\Cl)[N+](=O)[O-])=C(Nc1ccccc1)Nc1ccccc1`, the growth inhibition in assay [1] (setting [7]) was -23% (inactive); in assay [1] (setting [8]), 98% (active); in assay [1] (at 50.0 µM) it was 86.8% (active); in assay [2] (setting [7]), -7% (inactive); in assay [2] (setting [8]), 99% (active); in assay [2] (at 50.0 µM) it was 88.2% (active). In addition, the growth inhibition was -16% (inactive) in assay [3] (setting [7]); 98% (active) in assay [3] (setting [8]); 86.8% (active) in assay [3] (at 50.0 µM); 1% (inactive) in assay [4] (setting [7]); 98% (active) in assay [4] (setting [8]); 82.8% (active) in assay [4] (at 50.0 µM). Moreover, the growth inhibition in assay [5] (setting [7]) was -33% (inactive); in assay [5] (setting [8]) it was 99% (active); in assay [5] (at 50.0 µM), 85.8% (active); in assay [6] (setting [7]), 27% (inactive); in assay [6] (setting [8]), 99% (active); in assay [6] (at 50.0 µM), 80.3% (active).

On to `CCCCN(C(=O)CCl)c1ccccc1`, for which the growth inhibition in assay [1] (setting [7]) was 2% (inactive); in assay [1] (setting [8]) it was 13% (inactive); in assay [1] (at 50.0 µM), 50.3% (inactive); in assay [2] (setting [7]), -1% (inactive); in assay [2] (setting [8]), 9% (inactive); in assay [2] (at 50.0 µM), 19.1% (inactive). The growth inhibition in assay [3] (setting [7]) is -4% (inactive); in assay [3] (setting [8]) it was 3% (inactive); in assay [3] (at 50.0 µM) it was 54.2% (inactive); in assay [4] (setting [7]), 1% (inactive); in assay [4] (setting [8]), 5% (inactive); in assay [4] (at 50.0 µM), 20% (inactive). Moreover, the growth inhibition in assay [5] (setting [7]) was -9% (inactive); in assay [5] (setting [8]), -16% (inactive); in assay [5] (at 50.0 µM), 34.9% (inactive); in assay [6] (setting [7]) it was 0% (inactive); in assay [6] (setting [8]), 10% (inactive); in assay [6] (at 50.0 µM) it was 73.7% (active).

As for `Cc1ccc(C(C)C)c2c1CN(CCN1COc3c(C(C)C)ccc(C)c3C1)CO2`, the growth inhibition is -3% (inactive) in assay [1] (setting [7]); 2% (inactive) in assay [1] (setting [8]); -3.9% (inactive) in assay [1] (at 50.0 µM); 0% (inactive) in assay [2] (setting [7]); 3% (inactive) in assay [2] (setting [8]); 6.8% (inactive) in assay [2] (at 50.0 µM). Besides, the growth inhibition in assay [3] (setting [7]) is -3% (inactive); in assay [3] (setting [8]) it was -1% (inactive); in assay [3] (at 50.0 µM), -13.8% (inactive); in assay [4] (setting [7]), -4% (inactive); in assay [4] (setting [8]), 1% (inactive); in assay [4] (at 50.0 µM) it was -11.2% (inactive). In addition, the growth inhibition in assay [5] (setting [7]) was -1% (inactive); in assay [5] (setting [8]) it was -2% (inactive); in assay [5] (at 50.0 µM), -2.95% (inactive); in assay [6] (setting [7]) it was -1% (inactive); in assay [6] (setting [8]), 4% (inactive); in assay [6] (at 50.0 µM), -8.65% (inactive).

In the case of `c1ccc(-c2cnc(-c3ccc(-c4ncc(-c5ccccc5)o4)cc3)o2)cc1`, the growth inhibition in assay [1] (setting [7]) is -13% (inactive); in assay [1] (setting [8]), -8% (inactive); in assay [1] (at 50.0 µM), -8.4% (inactive); in assay [2] (setting [7]), -6% (inactive); in assay [2] (setting [8]), -17% (inactive); in assay [2] (at 50.0 µM), -27.4% (inactive). Also, the growth inhibition in assay [3] (setting [7]) was -23% (inactive); in assay [3] (setting [8]) it was -11% (inactive); in assay [3] (at 50.0 µM), -47.8% (inactive); in assay [4] (setting [7]) it was -11% (inactive); in assay [4] (setting [8]), -10% (inactive); in assay [4] (at 50.0 µM), 91% (active). For the same compound, the growth inhibition in assay [5] (setting [7]) was 0% (inactive); in assay [5] (setting [8]), 5% (inactive); in assay [5] (at 50.0 µM), -32.6% (inactive); in assay [6] (setting [7]) it was 5% (inactive); in assay [6] (setting [8]), -10% (inactive); in assay [6] (at 50.0 µM), -20.6% (inactive).

As for `COc1ccc(C2SC(N)=Nc3c2c(C)nn3C(=O)c2ccc(Cl)cc2)cc1OC` (centres undefined), the growth inhibition was 6% (inactive) in assay [1] (setting [7]); 11% (inactive) in assay [1] (setting [8]); -19.2% (inactive) in assay [1] (at 50.0 µM); -10% (inactive) in assay [2] (setting [7]); -1% (inactive) in assay [2] (setting [8]); 14.5% (inactive) in assay [2] (at 50.0 µM). The growth inhibition in assay [3] (setting [7]) is -7% (inactive); in assay [3] (setting [8]) it was 0% (inactive); in assay [3] (at 50.0 µM), 3.85% (inactive); in assay [4] (setting [7]), -21% (inactive); in assay [4] (setting [8]) it was 1% (inactive); in assay [4] (at 50.0 µM), 64.5% (inactive). In addition, the growth inhibition in assay [5] (setting [7]) is -18% (inactive); in assay [5] (setting [8]), 15% (inactive); in assay [5] (at 50.0 µM), 16.1% (inactive); in assay [6] (setting [7]) it was -8% (inactive); in assay [6] (setting [8]), -15% (inactive); in assay [6] (at 50.0 µM) it was -26.6% (inactive).

The values above are taken from PubChem BioAssay (NCI).
